FadD28 binding: blocks FadD28 binding to the bisubstrate probe. inhibition, % at 12.5 µM. fluorescence polarization. hit rate 0.22% among 360,000; in the data active = inhibition above about 8.5%, passing the limit was not always enough
GDH-TPI counter-1: inhibits GDH-TPI coupling enzymes, artifact for Mtb FBA screen; GDH-TPI coupled enzyme counterscreen, NADH absorbance; inhibition, % at 4.8 µM; hit rate 1.2% among 360,000; in the data active = inhibition above about 30%;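 also: 0% = DMSO wells and 100% = wells lacking the enzyme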
Rv3671c inh: Rv3671c (M. tuberculosis) protease inhibition; P9WHR9; inhibition, % at 5.96 µM; hit rate 0.048% among 320,000; in the data active = inhibition above about 38%;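 also: extracellular domain of Rv3671c used as enzyme; 0% = enzyme with DMSO and 100% = no enzyme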
Mtb FBA inh: inhibits M. tuberculosis FBA enzyme; P9WQA3; hit rate 2.3% among 360,000; purified M. tuberculosis FBA, fluorescence read-out; inhibition, % at 1 µM;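 also: 0% = vehicle and 100% = reference inhibitor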
Target sequence (P9WQA3 whole entry, looked up): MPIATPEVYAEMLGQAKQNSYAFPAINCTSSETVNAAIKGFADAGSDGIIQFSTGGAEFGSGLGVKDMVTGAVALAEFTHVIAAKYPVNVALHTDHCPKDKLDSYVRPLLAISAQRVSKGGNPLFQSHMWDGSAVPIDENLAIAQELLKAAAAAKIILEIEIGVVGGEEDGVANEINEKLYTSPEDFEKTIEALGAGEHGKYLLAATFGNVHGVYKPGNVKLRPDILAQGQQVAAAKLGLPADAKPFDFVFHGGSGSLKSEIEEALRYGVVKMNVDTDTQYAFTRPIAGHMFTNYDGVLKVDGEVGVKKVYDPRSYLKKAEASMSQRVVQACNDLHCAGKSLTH
BioA inh: blocks M. tuberculosis BioA enzyme activity | inhibition, % at 9.99 µM | hit rate 0.096% among 360,000 | purified M. tuberculosis BioA enzyme, plate reader | AID 602481; in the data active = inhibition above about 40%
Mtb FBA confirm: confirmation of M. tuberculosis fructose-bisphosphate aldolase inhibitors; shares compounds with Mtb FBA inh; purified M. tuberculosis FBA, fluorescence read-out; inhibition, % at 1 µM; hit rate 78% among 5,600; AID 651616;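 also: 0% = vehicle wells and 100% = reference inhibitor wells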
GDH-TPI counter-2: inhibits GDH-TPI coupling enzymes, flagging Mtb FBA hits; shares compounds with Mtb FBA inh; GDH-TPI coupled enzyme counterscreen, fluorescence; inhibition, % at 1 µM; hit rate 81% among 5,600; in the data active = inhibition above about 10%
GDH-TPI dose: counter-screen for M. tuberculosis FBA inhibitors: GDH-TPI dose response. shares compounds with Mtb FBA inh. GDH-TPI coupled enzyme assay, fluorescence, artifact counterscreen. IC50, µM. hit rate 79% among 170; call rule not given here
Starred values were filed as active, the others as inactive; . = no result shown; + = active, no number. Rows were chosen to be rich in hits. Some 3% of all compounds tested hit in one or more screens of this group. Rule as the data show it, unless noted: active = inhibition above about 27%; inactive = the rest.

SMILES	FadD28 binding	GDH-TPI counter-1	Rv3671c inh	Mtb FBA inh	BioA inh	Mtb FBA confirm	GDH-TPI counter-2	others
O=S(=O)(c1ccc(F)cc1)N1CC[C@@H]2[C@H](CO)Nc3ccc(-c4ccccc4F)cc3[C@@H]21	.	.	.	.	-1	.	.
C[C@H](CO)N1C[C@H](C)[C@H](CN(C)C(=O)Nc2ccc(F)cc2)Oc2ccc(NS(=O)(=O)c3ccccc3)cc2CC1=O	.	.	.	.	-2	.	.
COc1ccc2oc(C(=O)OCC(=O)NC(=O)NC(C)C)c(C)c2c1	-3	11	-7	35*	-2	45*	35*
Cc1ccc(S(=O)(=O)N(C)C[C@H]2Oc3ccc(NC(=O)Nc4cccc5ccccc45)cc3CC(=O)N([C@@H](C)CO)C[C@H]2C)cc1	.	.	.	.	2	.	.
CNC(=S)N/N=C/c1ccc(N(C)C)cc1	-3	40*	-5	42*	.	+	+
COc1cc2oc(=O)ccc2c(OC)c1CC(O)C(C)(C)O (stereo unspecified)	-3	6	6	4	-1	.	.
Cc1ccc(-n2c(-c3ccco3)nc3nc4ccccc4nc32)cc1F	2	0	-3	33*	-1	77*	62*
CCCn1nnc(NC(=S)NC(=O)C(C)(C)C)n1	-3	0	-8	-9	-1	.	.
COc1cc(OC)c(Cl)cc1N	-2	-2	-1	45*	-1	67*	51*
Cc1ccc(-c2cc3nc(-c4ccccc4)cc(N)n3n2)cc1	1	26	2	29*	-1	3	1
Cc1cccn2c(=O)c(C=NCCO)c(Nc3ccc(Cl)cc3)nc12	.	.	-2	.	.	.	.
C[C@H](CO)N1C[C@H](C)[C@@H](CN(C)Cc2ccc(-c3ccccc3)cc2)Oc2ccc(NC(=O)C3CC3)cc2CC1=O	.	.	.	.	0	.	.
Cc1ccc(OCC(=O)N/N=C/C=C/c2ccco2)cc1	1	27	0	2	-2	.	.
O=C(N/N=C/c1c(O)n(C2CC2)c(=S)[nH]c1=O)c1ccccc1O	1	24	7	3	.	.	.
Nc1ccc(NC(=O)c2ccc(C(=O)Nc3ccc(N)cc3)cc2)cc1	0	9	-4	1	0	.	.
CC1(C)CC(=O)C2=C(C1)N(CCN1CCOCC1)C1=C(C(=O)CC(C)(C)C1)C2c1cccc(Cl)c1	0	14	6	30*	0	3	2
Nc1cc(Cl)ccc1C(=O)OCC(=O)N1CCCCCC1	-2	8	5	60*	0	-7	-8
Cc1cc(OC(C)C(=O)NCc2ccncc2)c2c3c(c(=O)oc2c1)CCCC3 (stereo unspecified)	1	10	-1	71*	0	178*	154*
Cc1cc(F)ccc1C(O)c1ncc(-c2ccc3ccccc3c2)[nH]1 (stereo unspecified)	-3	12	.	17	0	.	.
CCCN(C)C[C@H]1Oc2ncc(C#CCOC)cc2C(=O)N([C@H](C)CO)C[C@H]1C	.	.	.	.	0	.	.
Cc1oc(-c2ccc(F)cc2)nc1CN1CCCC(C(=O)N2CCOCC2)C1 (stereo unspecified)	1	1	.	-3	-2	.	.
COc1ccc(NC(=O)N(C)C[C@@H]2Oc3c(NS(=O)(=O)c4ccc(C)cc4)cccc3C(=O)N([C@@H](C)CO)C[C@H]2C)cc1	.	.	.	.	1	.	.
c1ccc(-c2cnc(-c3cccnc3)o2)cc1	-3	5	-2	93*	3	192*	155*
Cc1ccc2nc3c(c(N)c2c1)CCN3c1ccccc1	-3	15	-7	29*	4	+	+
COCC(=O)Nc1ccc2c(c1)OC[C@H](C)N(C(=O)c1ccncc1)C[C@@H](C)[C@@H](OC)CN(C)C2=O	.	.	.	.	3	.	.
SMILES	FadD28 binding	GDH-TPI counter-1	Rv3671c inh	Mtb FBA inh	BioA inh	Mtb FBA confirm	GDH-TPI counter-2	others
COc1ccc(CN(C)C[C@H]2Oc3ccc(NC(=O)Cc4cn(C)c5ccccc45)cc3C(=O)N([C@@H](C)CO)C[C@@H]2C)cc1	.	.	.	.	-1	.	.
COCC#Cc1cnc2c(c1)C(=O)N([C@@H](C)CO)C[C@@H](C)[C@H](CN(C)C(=O)Nc1cc(F)ccc1F)O2	.	.	.	.	4	.	.
Cc1[nH]n(-c2ccccc2)c(=O)c1C(C[N+](=O)[O-])c1ccc(Cl)cc1 (stereo unspecified)	0	1	-77	1	.	.	.
O=c1cn[nH]c2ccccc12	-3	9	13	8	0	.	.
CC(=O)Nc1ccc(-c2nc3cc(Cl)ccc3o2)cc1	-9	21	-11	29*	-3	+	+
COCC(=O)N1C[C@H](C)[C@@H](OC)CN(C)C(=O)c2cc(NC(=O)c3cnccn3)ccc2OC[C@H]1C	.	.	.	.	0	.	.
CCCn1c(-c2ccc(OC)cc2)nc2c(=O)n(C)c(=O)[nH]c21	-5	-2	4	71*	-1	1	-9
CCOC(=O)c1nn(-c2cccc(Cl)c2)c2nc(CC(C)C)c(C#N)c(=O)n12	-1	0	4	5	-1	.	.
CCC(N=c1cc(-c2ccc(OC)c(OC)c2)oc2ccc(C)cc12)C(=O)O (stereo unspecified)	0	28	9	10	.	.	.
COc1ccc(Br)cc1CN(C)CC(O)COc1ccc(Br)cc1 (stereo unspecified)	.	16	-1	53*	-1	67*	54*
O=C(/C=C/c1ccco1)Nc1ccc(-c2nc3ccccc3[nH]2)cc1	-4	9	-61	5	-1	.	.
COc1cccc(C(=O)OCCN2C(=O)c3ccccc3C2=O)c1OC	0	6	-2	0	0	.	.
Cc1c(Cc2ccccc2)c(=O)oc2c(C)c(OCc3nn[nH]n3)ccc12	-34	18	-9	66*	15	+	+
C=CCNc1ncnc2c1[nH]c1ccc(C)cc12	0	13	12	42*	.	66*	52*
CN(C)CCCNC(=O)C[C@@H]1CC[C@H]2[C@@H](COc3ccc(NC(=O)c4cccc(F)c4)cc3C(=O)N2C)O1	.	.	.	.	0	.	.
COc1ccc(CCNc2oc(-c3ccco3)nc2C#N)cc1	-2	9	-7	54*	4	145*	133*
CCCNC(=O)Nc1ccc2c(c1)C(=O)N(C)C[C@@H](OC)[C@H](C)CN(Cc1ccncc1)[C@@H](C)CO2	.	.	.	.	-1	.	.
CC(=O)Nc1ccc(CCNC(=O)c2ccc3ccccc3c2O)cc1	-2	12	.	32*	.	+	149*
C[C@@H]1CN([C@H](C)CO)C(=O)c2cc(NC(=O)Nc3ccc4c(c3)OCO4)ccc2O[C@H]1CN(C)S(=O)(=O)c1ccc(F)cc1	.	.	.	.	1	.	.
Cc1cc(C)n2nc(NCc3ccccc3)nc2n1	-4	7	1	55*	-1	4	-5
OC[C@H]1O[C@@H](Oc2ccc(O)cc2)[C@H](O)[C@@H](O)[C@@H]1O	1	-6	.	-1	-1	.	.
CC1S/C(=N/N=C/c2cccc([N+](=O)[O-])c2)NC1=O (stereo unspecified)	-1	0	-14	2	.	.	.
CCn1c(SCC(=O)N2CCOCC2)nnc1-c1cccs1	-4	6	-2	70*	1	142*	117*
CCOc1cc(/C=N/NC(=O)c2cc(-c3cccnc3)nc3ccccc23)ccc1O	-2	51*	-2	108*	-2	6	-1

Assay outcomes as filed in PubChem.
